A selection: hits, their analogues and other compounds. The true share with any hit is near 7.6%.
HCV NS3h FP: hepatitis C NS3 helicase inhibition, primary screen | NS3h Cy5-dT15 DNA binding, fluorescence polarization | inhibition, % at 100 µM | 16,000 compounds, 1.6% hits;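 active = inhibition above the average over every tested compound plus 3 SD, cut at about 40% in these data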
Cy5 interf NS3h: counter-screen for HCV NS3 helicase inhibitors: fluorescence interference; Cy5-dT15 DNA with NS3h; actives lie on both sides; signal over control mean, under 1 quenches; fluorescence interference ratio at 100 µM; 16,000 compounds, 6% hits;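 active = compound fluorescence over control fluorescence at most 0.8, a quencher, or at least a set upper limit, an enhancer; inactive = ratio between 0.8 and the set upper limit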
NS3h confirm: hepatitis C NS3 helicase inhibition, confirmation; shares compounds with HCV NS3h FP; 240 compounds, 20% hits; NS3h binding to Cy5-dT15 DNA, fluorescence polarization; AID 720485; inhibition, % at 100 µM;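 active = percent inhibition of 50% or more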
SSB-DNA FP CB: disrupts E. coli SSB binding to DNA in counter-screen. E. coli SSB binding Cy5-dT15, fluorescence polarization. 240 compounds, 40% hits. inhibition, % at 100 µM. shares compounds with HCV NS3h FP;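 active = inhibition of at least 50%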;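 also: displacers lower Cy5 polarization so higher inhibition means more SSB displaced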
Target sequence (P0AGE0 whole entry, looked up): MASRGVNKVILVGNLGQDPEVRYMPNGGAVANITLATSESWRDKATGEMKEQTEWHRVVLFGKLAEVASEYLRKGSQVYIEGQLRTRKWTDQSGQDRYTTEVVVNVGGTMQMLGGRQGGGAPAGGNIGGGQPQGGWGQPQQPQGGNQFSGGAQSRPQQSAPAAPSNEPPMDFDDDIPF
Cy5 SSB interf: Cy5 fluorescence interference in NS3h counter-screen; fluorescence interference ratio at 100 µM; 240 compounds, 8% hits; shares compounds with HCV NS3h FP; Cy5-dT15/E. coli SSB fluorescence interference; actives lie on both sides;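 active = fluorescence interference ratio at or above 1.2, signal boosting, or at or below 0.8, signal quenching; inactive = ratio between 0.8 and 1.2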
Cy5 interf conf: Cy5 fluorescence interference, confirmation counter-screen; 240 compounds, 44% hits; AID 720489; shares compounds with HCV NS3h FP; fluorescence interference ratio at 100 µM, hits read low; Cy5-dT15 DNA/NS3h fluorescence interference counterscreen;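 active = fluorescence interference ratio at or below 0.8 quencher or at or above a set limitenhancer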
Of the large screens only hits and unclear results are named; the others gave an inactive call (follow-up assays come after a bar, where shown).

CCOc1ccc(N(CC(=O)Nc2ccc(OC)cc2OC)S(=O)(=O)c2ccc(SC)cc2)cc1	none
O=C1NC(=O)C(=Cc2cccc(OCc3ccc(Cl)cc3Cl)c2)C(=O)N1	none | NS3h confirm inactive | SSB-DNA FP CB inactive | Cy5 SSB interf inactive | Cy5 interf conf 0.74
CC(=O)Nc1ccc(N2C(=O)/C(=C/c3ccc([N+](=O)[O-])cc3)C=C2c2ccccc2)cc1	Cy5 interf NS3h 1.4 | NS3h confirm inactive | SSB-DNA FP CB inactive | Cy5 SSB interf inactive | Cy5 interf conf inactive
C=CCc1ccccc1OCCOc1ccc(/C=C2/SC(=S)N(C)C2=O)cc1	none
O=C1NC(=O)N(c2ccccc2Cl)C(=O)/C1=C\C=C\c1ccco1	HCV NS3h FP 62, Cy5 interf NS3h 1.2 | NS3h confirm 51 | SSB-DNA FP CB 96 | Cy5 SSB interf 1.2 | Cy5 interf conf inactive
Cc1cccc(NC(=O)C(=O)NCCCn2ccnc2)c1	none
COc1cc(/C=C(\C#N)c2nc3ccccc3[nH]2)ccc1Oc1ccc([N+](=O)[O-])cc1C#N	none
CCOC(=O)c1[nH]c(=O)[nH]c1CSc1ccccn1	HCV NS3h FP 44 | NS3h confirm inactive | SSB-DNA FP CB inactive | Cy5 SSB interf inactive | Cy5 interf conf inactive
OCCN(CC#CCC(O)(c1ccccc1)c1ccccc1)Cc1ccccc1	none
O=C(O)/C=C\C(=O)Nc1ccccc1Br	none
O=C1NC(=O)N(c2ccc(Cl)cc2)C(=O)/C1=C/c1ccc(-c2ccc(Cl)c(C(=O)O)c2)o1	HCV NS3h FP 67 | NS3h confirm 63 | SSB-DNA FP CB 77 | Cy5 SSB interf inactive | Cy5 interf conf inactive
O=[N+]([O-])c1ccc(-c2nc(Cc3ccccc3Cl)no2)cc1	none
CN(C)c1ccc(C(=O)Nc2ccc(S(N)(=O)=O)cc2)cc1	HCV NS3h FP 78 | NS3h confirm 57 | SSB-DNA FP CB inactive | Cy5 SSB interf inactive | Cy5 interf conf 0.78
CCc1ccc(N2CC(C(=O)NCc3ccccc3OC)CC2=O)cc1 (stereo unspecified)	none
CCN(CC)CCN1C(=O)c2ccccc2NC1c1cccc(F)c1 (stereo unspecified)	HCV NS3h FP 41 | NS3h confirm inactive | SSB-DNA FP CB inactive | Cy5 SSB interf inactive | Cy5 interf conf inactive
CN1C(=O)C(=O)N(CC(=O)NCc2ccco2)C1=O	HCV NS3h FP 74, Cy5 interf NS3h 0.75 | NS3h confirm inactive | SSB-DNA FP CB inactive | Cy5 SSB interf 0.77 | Cy5 interf conf inactive
COc1ccc(OCC(=O)Nc2ccc(I)cc2Cl)cc1	none
CCCCOc1ccc(NC(=O)CSc2nnc(-c3cccc(F)c3)n2-c2ccccc2)cc1	none
O=C1NC(=S)NC(=O)C1=Cc1ccccc1OCc1ccccc1Cl	none
CCOC(=O)C1CCN(C(=O)Nc2ccc(Cl)c(Cl)c2)CC1	none
Cn1c(/C=C/c2ccc(C(=O)c3ccccc3)o2)nc2ccccc21	HCV NS3h FP 51 | NS3h confirm inactive | SSB-DNA FP CB inactive | Cy5 SSB interf inactive | Cy5 interf conf inactive
O=C1C2C3C=CC(C3)C2C(=O)N1c1ccc([N+](=O)[O-])cc1Br (stereo unspecified)	none
O=C(Cc1ccc([N+](=O)[O-])cc1)N1N=C(c2ccc(Br)cc2)CC1(O)C(F)(F)F (stereo unspecified)	none
O=C1NC(=O)N(c2ccc(Cl)cc2)C(=O)/C1=C/c1ccc(-c2ccccc2C(=O)O)o1	HCV NS3h FP 44.5 | NS3h confirm 56.3 | SSB-DNA FP CB inactive | Cy5 SSB interf inactive | Cy5 interf conf inactive
Cc1ccc(C=C2C(=O)NC(=S)N(c3ccccc3Cl)C2=O)o1	HCV NS3h FP 60 | NS3h confirm inactive | SSB-DNA FP CB 78 | Cy5 SSB interf inactive | Cy5 interf conf 0.79
COc1ccc2occ(C(=O)c3ccccc3Cl)c(=O)c2c1	HCV NS3h FP 57 | NS3h confirm inactive | SSB-DNA FP CB inactive | Cy5 SSB interf inactive | Cy5 interf conf inactive
O=C(NC(=S)N1CCCCCC1)c1cccnc1	none
O=C(CC1S/C(=N/N=C\c2ccccc2)NC1=O)Nc1ccc(C(=O)O)cc1 (stereo unspecified)	HCV NS3h FP 127.8 | NS3h confirm 53.1 | SSB-DNA FP CB 101.2 | Cy5 SSB interf inactive | Cy5 interf conf 0.778
O=C1NC(=S)NC(=O)C1=Cc1ccc(OCc2ccccc2Cl)cc1	HCV NS3h FP 47.6 | NS3h confirm inactive | SSB-DNA FP CB 61.2 | Cy5 SSB interf inactive | Cy5 interf conf 0.75
O=C(NCCO)C(=O)Nc1ccc(F)cc1	none
C=CCc1cccc2cc(C(=O)Nc3cccc4c3C(=O)c3ccccc3C4=O)c(=O)oc12	HCV NS3h FP 58 | NS3h confirm inactive | SSB-DNA FP CB inactive | Cy5 SSB interf inactive | Cy5 interf conf inactive
COCc1ccccc1P(=O)(c1ccccc1)c1ccccc1	none
O=C(NC(=S)N1CCOCC1)C12CC3CC(CC(C3)C1)C2	none
O=[N+]([O-])c1ccc(-c2nc3ccc4ccccc4c3c3c2CCCC3)cc1	none
O=C(CCNc1ccc(F)cc1)c1cccs1	none
O=C(Nc1ccc2ccccc2c1)c1ccc(-c2cccc(Cl)c2)o1	none
O=C1NC(=S)S/C1=C\c1ccc(-c2ccccc2C(=O)O)o1	HCV NS3h FP 62 | NS3h confirm 53 | SSB-DNA FP CB 110 | Cy5 SSB interf 0.79 | Cy5 interf conf inactive
CCOc1ccc(N2C(=O)NC(=O)/C(=C\c3ccc(-c4ccccc4C(=O)O)o3)C2=O)cc1	HCV NS3h FP 67.0 | NS3h confirm inactive | SSB-DNA FP CB inactive | Cy5 SSB interf inactive | Cy5 interf conf inactive
C=CCN1C(=O)/C(=C\c2ccc(OCc3cccc4ccccc34)cc2)SC1=S	none
O=C(O)c1cc2n(n1)C(C(F)(F)F)CC(c1cccs1)N2 (stereo unspecified)	none
COc1ccc(C(=O)Oc2cccc3cccnc23)cc1Cl	none
O=C1C=CC(=O)N1c1ccc([N+](=O)[O-])cc1Br	HCV NS3h FP 88 | NS3h confirm 62 | SSB-DNA FP CB inactive | Cy5 SSB interf inactive | Cy5 interf conf 0.76
Cc1ccc(NC(=S)NC(=O)c2ccco2)cc1C	none
NS(=O)(=O)c1ccc(N=Cc2ccccc2)cc1	none
COCC(O)CN1CCN(c2ccc([N+](=O)[O-])cc2Cl)CC1 (stereo unspecified)	none
CC(C)C(=O)Nc1ccc(N2CCOCC2)cc1	none
COc1ccc(/C=C2/C(C)=C(C#N)c3nc(N)c(C#N)c(C)c32)cc1Br	none
CC(C)(C)NC(=O)c1nn2c(c1Br)NC(c1cccs1)CC2C(F)(F)F (stereo unspecified)	none
COCCCN1C(=O)/C(=C/c2ccc(N(C)C)cc2)SC1=S	none
O=C(O)CCCCCN1C(=O)C(=O)C(=C(O)c2ccc(F)cc2)C1c1ccc(Cl)cc1 (stereo unspecified)	none
CN1C(=O)C(=Cc2c(Cl)cccc2Cl)C(=O)N(C)C1=O	HCV NS3h FP 42 | NS3h confirm inactive | SSB-DNA FP CB inactive | Cy5 SSB interf inactive | Cy5 interf conf inactive
COc1cccc(C(=O)NC(NC(=S)Nc2cc(Cl)ccc2Cl)C(Cl)(Cl)Cl)c1 (stereo unspecified)	none
O=C1S/C(=C\c2ccc(Br)o2)C(=O)N1c1ccc(Cl)cc1	none
CCOC(=O)c1c(NC(=O)/C=C/c2ccco2)sc2c1CCCC2	none
